CHO-K1 Ca PAM: nonselective calcium activators in parental CHO-K1 cells, primary screen, counter-screen for M1 PAM project, cell-based, Fluo-8 calcium fluorescence, full deck, 1536-well. ATP EC20; 0% at ATP EC20, 100% at ATP max. activation, % at 3 µM. 0.02% of 360,000 active. AID 602247, 2012;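 active = activation above the run cutoff, the mean activation of all test compounds plus 3 SD, cut at about 40% in these data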;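 note: peak over basal fluorescence ratio in a 140 s read after ATP addition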
CHRM1 PAM: human M1 muscarinic receptor positive allosteric modulators, primary screen, CHO-K1 cells, Fluo-8 calcium fluorescence, 1536-well | Muscarinic acetylcholine receptor M1 (Homo sapiens), P11229 | CHO-K1 hM1, ACh EC20; 0% = ACh EC20, 100% = maximal ACh | activation, % at 3 µM | 0.088% of 360,000 active | AID 588819, 2011; in the data active = activation above about 19%, passing the limit was not always enough
Target sequence (P11229 whole entry, looked up): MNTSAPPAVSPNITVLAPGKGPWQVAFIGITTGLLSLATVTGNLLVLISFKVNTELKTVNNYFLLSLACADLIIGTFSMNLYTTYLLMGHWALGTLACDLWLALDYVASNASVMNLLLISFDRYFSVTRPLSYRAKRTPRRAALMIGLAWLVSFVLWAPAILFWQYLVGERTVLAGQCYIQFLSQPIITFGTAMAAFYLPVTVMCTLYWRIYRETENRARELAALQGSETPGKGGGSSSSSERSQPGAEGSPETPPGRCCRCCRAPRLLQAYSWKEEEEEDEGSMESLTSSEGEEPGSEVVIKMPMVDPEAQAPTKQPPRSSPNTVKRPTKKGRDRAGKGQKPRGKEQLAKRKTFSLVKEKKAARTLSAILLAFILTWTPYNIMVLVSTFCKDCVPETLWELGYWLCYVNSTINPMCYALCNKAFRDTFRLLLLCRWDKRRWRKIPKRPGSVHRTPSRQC
CHO-K1 Ca antag: nonselective inhibitor or artifact in parental CHO-K1 cells; inhibition, % at 3 µM; AID 602250; ATP-induced calcium, Fluo-8 fluorescence; 0.6% of 360,000 active;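 active = inhibition above a per-plate cutoff, the plate's mean sample inhibition plus 3 SD, cut at about 24% in these data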;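 note: 0% = DMSO plus EC80 ATP and 100% = DMSO alone without ATP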
M1 ag parental: counter-screen for M1 agonists: effect in parental CHO-K1 cells | Fluo-8 calcium fluorescence; scaled to maximal ATP response, vehicle zero | activation, % at 3 µM | 0.48% of 360,000 active | AID 602248, 2012; in the data active = activation above about 15%;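 note: untransfected CHO-K1 host cells lacking M1 receptor as counterscreen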
M1 antag: human M1 muscarinic receptor antagonists, primary screen, CHO-K1 cells, Fluo-8 calcium fluorescence, 1536-well; CHO-K1 hM1, ACh EC80 antagonist; inhibition, % at 3 µM; 1.3% of 360,000 active;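 active = percent inhibition above its own plate's cutoff, namely the mean of that plate's compound wells plus 3 SD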;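 note: peak over basal fluorescence ratio during 140 s after agonist addition; 0% = ACh EC80 plus DMSO and 100% = DMSO alone without agonist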
M1 ag: human M1 muscarinic receptor agonists, primary screen, Fluo-8 calcium fluorescence, CHO-K1 cells, HTS; Muscarinic acetylcholine receptor M1 (Homo sapiens), P11229; CHO-K1 hM1, agonist mode; 0% DMSO, 100% acetylcholine EC100; activation, % at 3 µM; 0.33% of 360,000 active;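 active = activation above the run's mean compound activation plus 3 SD, cut at about 16% in these data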;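 note: peak over basal fluorescence ratio within a 140 s kinetic read after compound addition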
An asterisk follows results filed as active; · = no result given. Compounds with a hit are over-represented: about 2.3% of the library has one in this group of screens.

SMILES	CHO-K1 Ca PAM	CHRM1 PAM	CHO-K1 Ca antag	M1 ag parental	M1 antag	M1 ag
COc1ccc(C(C#N)CC(=O)c2ccc(OC)c(OCc3ccccc3)c2)cc1OC (centres undefined)	12	5	3	5	-16	-1
Cc1ccc2c(c1)c(C)c(C)n2CC(O)CN1CCCCC1C (centres undefined)	-4	-3	1	0	-1	-12
Cc1[nH]c(=O)[nH]c(=O)c1NC(=O)c1ccccc1[N+](=O)[O-]	21	3	-9	0	-21	0
CC(C)O/C(=N/S(=O)(=O)c1ccc(Cl)cc1)c1ccccc1	-8	6	-3	0	-6	-2
OC(C#CCN1CCCC1)(c1ccccc1)c1ccccc1	-9	-25	2	0	100*	-7
CC12CCC(C(=O)N(Cc3ccccc3)Cc3ccccc3)(OC1=O)C2(C)C (centres undefined)	-8	-8	25*	0	-14	-6
COc1cccc(CN(C)C(=O)c2cc(COc3ccc4ncccc4c3)on2)c1	-11	-19	44*	19*	50*	-2
O=C(Nc1cc(Sc2ccccn2)cc([N+](=O)[O-])c1)c1ccc([N+](=O)[O-])cc1	14	-16	-4	3	24*	2
O=C(Nc1cccc(Br)c1)Oc1cccc2cccnc12	-8	-23	22	7	43*	0
COC(=O)c1cc2ccsc2n1Cc1cc(=O)n2ccccc2n1	-3	-37	-3	1	77*	-12
CC1CCCCC1NC(=O)COc1ncnc2sccc12 (centres undefined)	9	10	-11	-1	-6	1
Cc1c(C(=O)NN)[nH]c2ccc([N+](=O)[O-])cc12	-5	4	8	26*	1	1
COc1ccc(/C=C/C(=O)c2cc(F)ccc2OC(=O)c2ccc(OC)c(OC)c2)cc1OC	15	0	2	4	10	-6
Cc1cccc2c1N(CCOc1ccc(C(C)(C)C)cc1)C(=O)C2=O	-4	-7	5	0	-1	21*
Cc1ccc(CNC(=O)c2cc(S(=O)(=O)N3CCCCC3)ccc2N2CCOCC2)cc1	9	6	-16	1	0	-9
CC(C)N(CC#CCC(O)(c1ccccc1)c1ccccc1)C(C)C	22	-23	-8	1	39*	-10
COc1ccc(OCC(=O)Nc2cccc3ncccc23)cc1	-7	-10	26*	4	18	0
Cc1ccc(NC(=O)COc2ccc3c(c2)CCC3)nc1	-12	6	8	0	-11	-5
Cc1cc(O)c(C(=O)/C=C/c2cccc([N+](=O)[O-])c2)c(=O)o1	30	4	-18	2	-7	-4
COc1ccc(Sc2ccc(NC(=O)c3ccccc3Cl)cc2C#N)cc1	8	-4	-9	1	-22	0
CN(CCCNC(=O)c1cccc(N2CCCC2=O)c1)c1ccccc1	-4	-14	5	1	30*	-6
O=C(Nc1ccccc1)c1cccc(NC(=O)c2ccco2)c1	26	7	-5	10	-6	2
COc1ccc(CNC(=O)CCNC(=O)C2CCN(S(=O)(=O)c3ccc(OC)cc3)CC2)cc1	16	27*	-13	0	-33	1
C1=C(c2ccc(-c3ccccc3)cc2)Nc2ncnn2C1c1ccco1 (centres undefined)	-11	-30	29*	38*	45*	120*
COc1ccc(C(CNC(=O)c2ccc(Cl)c(NC(=O)c3cccs3)c2)N2CCCC2)cc1 (centres undefined)	14	-27	-12	2	46*	-6
SMILES	CHO-K1 Ca PAM	CHRM1 PAM	CHO-K1 Ca antag	M1 ag parental	M1 antag	M1 ag
CCCCNC(=O)N1CCN(C/C=C/c2ccccc2)CC1	-7	-7	13	0	7	-11
CCC(C)(C)C(=O)Nc1ncc(S(=O)(=O)c2ccc([N+](=O)[O-])cc2)s1	14	-6	2	4	-11	16
CC1CN(C(=O)COC(=O)/C=C/c2ccccc2)CC(C)O1 (centres undefined)	-6	-14	4	0	29*	-1
COc1cc(/C=C2\S/C(=N/S(=O)(=O)c3ccccc3)NC2=O)c([N+](=O)[O-])cc1OC	-7	11	27*	2	-7	3
COc1ccc(C(N)c2csc(Nc3cc(Oc4ccccc4)ncn3)n2)cc1 (centres undefined)	16	-29	-7	11	82*	2
COc1ccc(NC2=NCCC(=O)N2Cc2cccs2)cc1	-4	10	30*	-1	-4	-2
Nc1cc(=O)[nH]c(SCc2ccc(Cl)cc2Cl)n1	-21	-5	15	15*	13	7
CC1CCC2=NN(C(=O)c3ccco3)C(O)(C(F)(F)F)C2C1 (centres undefined)	7	9	-4	0	-10	-12
CCOC(=O)C1=CCC(c2ccccc2)N(S(=O)(=O)c2ccccc2C)C1 (centres undefined)	4	-3	7	1	3	-7
COc1ccccc1NC(=O)CS(=O)(=O)c1cn(CC(=O)N2CCCC2)c2ccccc12	2	5	-8	1	-12	-3
COc1cc2c(cc1OC)C(C1C(=O)CCCC1=O)N(C(=O)CCl)CC2 (centres undefined)	16	2	-18	0	-7	12
O=C(Nc1ccc2c(c1)OCO2)c1c[nH]c(=O)n(-c2ccc(F)cc2)c1=O	-1	5	-7	1	-3	1
Brc1cccc(OCCCCN2CCCCC2)c1	20	-26	-7	1	78*	-10
CC[C@@H](C)[C@@H](C(=O)N1CCN(C(=O)OC(C)(C)C)CC1)n1cc(CCCCNC(=O)OC(C)(C)C)nn1	-10	-24	20	15	36*	-1
Cc1nn(Cc2ccc(Cl)c(Cl)c2)c(C)c1NC(=O)c1noc2c1CCCCC2	5	27*	13	1	9	-4
CN(Cc1ccccc1)S(=O)(=O)c1ccc2c(c1)n(C)c(=O)c(=O)n2C	12	7	0	0	-14	-4
CCN1CCCC1CN(Cc1cc2ccc(C)cc2[nH]c1=O)C(=S)Nc1cccc(OC)c1 (centres undefined)	13	6	1	-1	-8	-7
COCCNc1nc(NCc2ccccc2F)c2sccc2n1	11	-6	1	8	0	-2
CC(C)NCC1CCc2cc(CO)c([N+](=O)[O-])cc2N1 (centres undefined)	-13	-4	12	0	-9	-8
